Test results taken from PubChem BioAssay AID504941 (Broad Institute, 2011).
Among all 1,200 compounds or so, about 170 (14%) were called active. A selection follows. Results with a measured potency or affinity are listed apart. A number with no mark means an inactive call. No rule for the calls is given here.

Experiment: E. coli Tat export inhibitors, dose response, cherry-pick, set 2, plate reader (AID 504941)
Details: E. coli Tat transport reporter; series mostly up to 38 µM; activity change, negative = inhibition: at the top concentration

Row | SMILES | activity change, negative = inhibition [%]
1 | CCCCCCc1ccc(N2C[C@H](Cc3ccccc3)[C@@H](CC(=O)NCc3ccc(OC)cc3)C2=O)cc1 | 29.2
2 | CCCOc1cc(C)c(S(=O)(=O)N2CCN(C)CC2)cc1C | -6.77
3 | COc1ccc(OC)c(S(=O)(=O)NCCc2ccccc2)c1 | -12.3
4 | COc1ccc(S(=O)(=O)NCc2ccco2)c2ccccc12 | 9.03
5 | COC(=O)C1=CN(C(C)C)C=C(C(=O)OC)C1c1cccc(OC)c1 | 12.3
6 | COc1ccc(N2C(=O)C3C4C=CC(C4)C3C2=O)nn1 (stereo not drawn) | 2.9
7 | CCNC(=O)c1ccc(NS(=O)(=O)c2ccccc2)cc1 | 20.1
8 | Cc1ccc(-c2cc(C(=O)OCC(=O)N(C)c3c(N)n(Cc4ccccc4)c(=O)[nH]c3=O)c3ccccc3n2)o1 | 26
9 | N#CC1=C2SCC(O)(c3ccccc3)N2C(=O)CC1c1ccccc1F (stereo not drawn) | -1.97
10 | COc1cc(NC(=O)C2CC(=O)NC3=C2C(=O)CC(C)(C)C3)c(OC)cc1Cl (stereo not drawn) | 18.6
11 | Cn1c(C(=O)NCc2cccs2)cc2c(=O)n(C)c3ccccc3c21 | 8.97
12 | COC(C(=O)Nc1ccnn1C1CCN(Cc2ccc(C)o2)CC1)c1ccccc1 (stereo not drawn) | 1.14
13 | O=C(c1n[nH]c2ccccc12)N1CCOCC1 | 2.16
14 | O=C(CSc1cccc[n+]1[O-])Nc1ccccc1C(F)(F)F | 12.2
15 | C/C(Cn1nnc([N+](=O)[O-])n1)=N\NC(=O)c1ccc(O)cc1O | 9.9
16 | CC1CCCCN1S(=O)(=O)c1ccc(NC(=O)c2ccco2)cc1 (stereo not drawn) | 2.51
17 | CCn1c(C)nc2cc(C(=O)N/N=C/c3ccc(OC)c(O)c3)ccc21 | -1.99
18 | COc1cccc(C2C(C(=O)OC(C)C)=C(C)Nc3ncnn32)c1 (stereo not drawn) | 6.75
19 | CCN(CC)S(=O)(=O)c1ccc(=O)n(CC(=O)N2Cc3ccccc3CC2C(N)=O)c1 (stereo not drawn) | -7.2
20 | CC(Sc1nc2ccccc2c(=O)n1C)C(=O)NC1CCCCC1C (stereo not drawn) | -7.32
21 | Cc1nn(Cc2ccccc2Cl)c(C)c1NC(=O)c1ccn(C)n1 | -0.679
22 | Cn1c(=O)oc2cc(S(=O)(=O)NCCN3CCCCCC3)ccc21 | -0.08
23 | CC(C)Sc1nc2c(c(=O)[nH]c(=O)n2C)n1CCc1ccccc1 | -6.57

Row | SMILES | activity change, negative = inhibition [%]
24 | CCn1c(SCC(=O)Nc2ccc(OC)cc2)nc2c1c(=O)n(C)c(=O)n2C | -3.88
25 | CCOCCOc1nc2c(c(=O)n(C)c(=O)n2C)n1Cc1ccc(C)cc1 | 9.39
26 | CN(C)c1nc(NCc2ccccc2)nc(SCC(N)=O)n1 | -14.3
27 | O=C(CN1CCN(c2ccccc2)CC1)N1N=CCC1c1ccccc1 (stereo not drawn) | -3.44
28 | Cc1nc2ccccc2c(=O)n1CCCO | 16.5
29 | Cn1c(-c2ccccc2)cnc1N | 7.04
30 | Cc1c(OCC(=O)NCCCN2CCOCC2)ccc2c1oc(=O)c1ccccc12 | 0.385
31 | CC(Sc1ccsc1[N+](=O)[O-])C(=O)N1CCN(c2ccccn2)CC1 (stereo not drawn) | 8.43
32 | N#Cc1ccccc1S(=O)(=O)N1CCN(CC(=O)Nc2ccnn2C2CCCC2)CC1 | 12.7
33 | CCN(CC)C(=O)CSc1nc2ccccc2o1 | 8.86
34 | COC(=O)c1ccc(C2CC(=O)Nc3cc(OC)c(OC)cc32)cc1 (stereo not drawn) | 1.38
35 | Cc1ccc(S(=O)(=O)N2CCOCC2)cc1NC(=O)c1cc2ccccc2oc1=O | 10.6
36 | Cc1ccc(NC(=O)/C(=C/c2cccc([N+](=O)[O-])c2)NC(=O)C2CCCCC2)c(C)c1 | 19.2
37 | COc1ccc(CN2CSC(=S)N(Cc3ccccc3)C2)cc1 | 0.18
38 | Nc1cc(N)nc(SCc2ccc(Cl)cc2)n1 | 2.74
39 | O=C(CCCCCNC(=O)c1ccccc1)C[N+](=O)[O-] | 9.54
40 | COCCCNc1nc2c(c(=O)[nH]c(=O)n2C)n1CC(O)COc1cccc(C)c1 (stereo not drawn) | -25.7
41 | COc1ccc(NC(=O)c2ccc(Oc3ncccn3)cc2)cc1 | 9.5
42 | Cn1c(N)c(C(=O)COC(=O)CCCN2C(=O)c3ccccc3C2=O)c(=O)n(C)c1=O | 13.1
43 | O=C(CN1CCN(c2ccccc2F)CC1)NC(=O)NCc1ccccc1 | 37.5
44 | COc1ccc(-c2cc(C(F)(F)F)c3c(n2)sc2c(O)cc(=O)[nH]c23)c(OC)c1 | 3.85
45 | Nc1ccccc1S(=O)(=O)NC1=NCCCCC1 | 7.97
46 | O=C(NCc1ccccc1)c1nc[nH]c1C(=O)N1CCN(c2ccccc2)CC1 | -1.54

Row | SMILES | activity change, negative = inhibition [%]
47 | CC1CCN(C(=O)c2[nH]cnc2C(=O)N[C@@H](C)C(=O)OC(C)(C)C)CC1 | -3.97
48 | CC(C)(C)OC(=O)NCC(=O)N1CCC(C(=O)O)CC1 | 0.797
49 | CC(=O)Nc1ccc(NS(=O)(=O)c2ccc3ccccc3c2)cc1 | 17.6
50 | CCc1ccc(N2CC34C=CC(O3)C(C(=O)OC(C)C)C4C2=O)cc1 (stereo not drawn) | 11.4
51 | COc1ccc(N=Cc2nc(-c3ccccc3)oc2OC(=O)c2ccccc2)cc1 | -7.66
52 | COC(=O)c1c(NC(=O)C(=O)NCCCN2CCOCC2)sc2c1CCCC2 | 23.1
53 | Cc1nn2c(SCC(=O)c3cccs3)cc(C(C)(C)C)nc2c1-c1ccccc1 | 18.4
54 | CC(C)(C)c1ccc(C(=O)n2cnc3ccccc32)cc1 | -4.98
55 | O=C(O)c1ccc(NS(=O)(=O)c2cc(C(=O)O)ccc2Br)cc1 | -5.5
56 | Cc1ccc(CNC(=O)C2CCCN2C(=O)Nc2ccccc2)cc1 (stereo not drawn) | 6.34
57 | O=C(O)C1CCCCN1S(=O)(=O)c1ccc(Cl)s1 (stereo not drawn) | 3.43
58 | Cc1ccc(-n2nnnc2-c2cnc3cc4c(cc3c2C)OCO4)cc1 | 5.42
59 | Cc1ccc2nc(NNC(=O)c3ccc(S(=O)(=O)N4CCc5ccccc5C4)cc3)sc2c1 | 24.4
60 | O=C(CSc1nnc(-c2ccccc2)n1C1CCCCC1)N1CCCC1 | 14.9
61 | Cc1ccnc(NS(=O)(=O)c2ccc(NS(=O)(=O)c3ccccc3)cc2)n1 | -7.87
62 | O=C(CN(Cc1ccco1)C(=O)c1ccccc1F)Nc1ccccc1C(F)(F)F | -17.7
63 | CCc1cccc2c1NC(=O)C2(O)N1CCCC(C)C1 (stereo not drawn) | -0.33
64 | COc1cccc(C(=O)Nc2cc([N+](=O)[O-])ccc2N2CCN(C)CC2)c1 | -5.03
65 | CS(=O)(=O)N(CC(=O)NC1CCCC1)c1cccc(F)c1 | -8.84
66 | Cc1cccc(NC(=O)CN(c2ccc(F)cc2)S(C)(=O)=O)c1 | 19.3
67 | COC(CN(C)C(=O)C1CCCN(S(=O)(=O)c2ccc3c(c2)oc(=O)n3C)C1)OC (stereo not drawn) | 6.34
68 | CCOC(=O)c1c(NC(NC(C)=O)C(Cl)(Cl)Cl)sc(C(C)=O)c1C (stereo not drawn) | -6.84
